Source: PubChem BioAssay
PP5 inh: inhibitors of human protein phosphatase 5 (PP5); P53041; purified PP5c, OMFP substrate fluorescence; inhibition, % at 6.7 µM; 320,000 compounds, 0.18% hits; AID 1987;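 active = inhibition above the campaign's mean inhibition across all tested compounds plus 3 SD, cut at about 9.5% in these data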;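 note: 0% = DMSO only and 100% = 100 µM cantharidin control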
pPAFAH FP inh: inhibitors of human plasma PAF acetylhydrolase (pPAFAH); inhibition, % at 3.39 µM; recombinant pPAFAH, FP-rhodamine probe fluorescence polarization; 330,000 compounds, 1.5% hits; AID 463082; Q13093;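 active = inhibition above the mean inhibition across the screen plus 3 SD, cut at about 25% in these data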;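 note: inhibitors block binding of the rhodamine activity-based probe so polarization drops; 0% = enzyme with DMSO and 100% = wells lacking pPAFAH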
PP1 inh: blocks human PP1-alpha phosphatase, a PP5 counter-screen. purified PP1alpha, OMFP fluorescence. inhibition, % at 6.7 µM. 320,000 compounds, 0.9% hits;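 active = inhibition above the mean inhibition of all tested compounds plus 3 SD, computed separately for each screening campaign, cut at about 15% in these data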
Target sequence (P62136 whole entry, looked up): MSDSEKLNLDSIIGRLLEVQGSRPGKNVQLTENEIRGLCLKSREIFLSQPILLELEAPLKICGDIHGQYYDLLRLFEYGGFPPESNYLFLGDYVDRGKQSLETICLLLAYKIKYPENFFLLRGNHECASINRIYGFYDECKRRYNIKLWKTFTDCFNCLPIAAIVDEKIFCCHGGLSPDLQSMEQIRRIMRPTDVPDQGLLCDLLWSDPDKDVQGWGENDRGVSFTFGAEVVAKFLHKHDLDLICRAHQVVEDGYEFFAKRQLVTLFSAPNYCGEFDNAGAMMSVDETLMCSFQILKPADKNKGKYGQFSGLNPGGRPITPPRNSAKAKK
PAFAH1B2 inh: blocks human PAF acetylhydrolase 1b catalytic subunit 2; 340,000 compounds, 1.2% hits; recombinant PAFAH1B2, FP-rhodamine activity probe, fluorescence polarization; inhibition, % at 3.39 µM;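 active = inhibition above the mean of all tested compounds plus 3 SD, cut at about 24% in these data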;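 note: 0% = enzyme with DMSO and 100% = wells lacking PAFAH1B2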
PAFAH1B3 FP inh: PAFAH1B3 (human) inhibition. Q15102. recombinant PAFAH1B3, FP-rhodamine probe, fluorescence polarization. inhibition, % at 3.39 µM. 340,000 compounds, 0.28% hits. AID 492972;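 active = inhibition above the screen-wide average of all tested compounds plus 3 SD, cut at about 25% in these data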;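 note: 0% = enzyme with DMSO only and 100% = wells lacking PAFAH1B3 protein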
Target sequence (Q15102 whole entry, looked up): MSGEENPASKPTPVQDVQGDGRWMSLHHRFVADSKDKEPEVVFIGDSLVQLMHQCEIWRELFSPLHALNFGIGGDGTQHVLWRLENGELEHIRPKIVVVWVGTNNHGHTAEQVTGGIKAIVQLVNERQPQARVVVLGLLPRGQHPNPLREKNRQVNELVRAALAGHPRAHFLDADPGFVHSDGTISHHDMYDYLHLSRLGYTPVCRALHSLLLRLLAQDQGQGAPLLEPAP
PAFAH2 FP inh: inhibitors of human PAFAH2 | Q99487 | recombinant PAFAH2, FP-rhodamine activity probe, fluorescence polarization | inhibition, % at 3.39 µM | 340,000 compounds, 0.99% hits;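 active = inhibition above the mean over all tested compounds plus 3 SD, cut at about 30% in these data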;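 note: inhibitors block probe labeling of enzyme so polarization drops; 0% = enzyme with DMSO and 100% = wells lacking PAFAH2 protein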
Numbers without * were called inactive; / = no result shown. An excerpt weighted towards active compounds, which were near 3.4% of everything screened.

SMILES | PP5 inh | pPAFAH FP inh | PP1 inh | PAFAH1B2 inh | PAFAH1B3 FP inh | PAFAH2 FP inh
O=C(O)c1ccc(Cl)c(S(=O)(=O)N(Cc2ccccc2)c2ccccc2Cl)c1 | 0.9 | 7.0 | 7.3 | 28.3* | 6.5 | 12.4
CCOC(=O)C1CCCN(S(=O)(=O)c2cc3[nH]c(=O)c(=O)[nH]c3cc2C)C1 (stereo not drawn) | 2.3 | 7.0 | -7.5 | 25.6* | 3.7 | 0.8
CN(C)CC(=O)Nc1ccc(Oc2ccc(Cl)cc2)cc1 | 0.1 | 25.5* | 0.1 | 3.9 | 7.3 | 5.9
O=C(O)c1ccc(Cl)c(S(=O)(=O)N(Cc2ccccc2)c2ccc(F)cc2)c1 | 1.5 | 5.1 | 4.8 | 33.0* | -5.7 | 2.0
Cc1ccc(C2CC(=O)Oc3cc(O)ccc32)cc1 (stereo not drawn) | 1.3 | 17.1 | -2.9 | 24.3* | 34.5* | 25.6
CC1CCN(S(=O)(=O)c2cccc(C(=O)N(C)C3CCS(=O)(=O)C3)c2)CC1 (stereo not drawn) | -1.5 | 1.8 | -2.1 | 32.7* | 7.2 | -5.1
CN(C)S(=O)(=O)c1cccc(NC(=S)NNC(=O)c2cc3ccccc3cc2O)c1 | 7.1 | 28.2* | 9.8 | 8.4 | 6.8 | 15.0
CC(=O)c1ccc(CC2SC(N)=NC2=O)cc1 (stereo not drawn) | -3.1 | 1.1 | 15.6* | 6.8 | 8.7 | -4.4
CC1=C(C#N)c2nc(N)c(C#N)c(C)c2/C1=C\c1ccc(OCC(=O)O)c(Cl)c1 | 1.9 | 32.4* | 3.7 | 1.9 | 8.2 | 18.0
COc1ccc(S(=O)(=O)N2CCC(O)(c3ccc(Cl)cc3)CC2)cc1OC | -0.2 | -0.8 | -6.1 | 1.1 | 1.2 | 1.4
CS(=O)(=O)NCCCCNc1ccc(C(F)(F)F)cc1[N+](=O)[O-] | 5.3 | 25.6* | -1.1 | 4.3 | 4.9 | -1.3
CC(C)OC(=O)c1cc(NC(=S)Nc2ccc([N+](=O)[O-])cc2)cc(C(=O)OC(C)C)c1 | 2.3 | 5.4 | -1.3 | -12.9 | -13.2 | -49.0
Cc1cccc(NC(=O)CN2C(=O)S/C(=C\c3ccc(O)c([N+](=O)[O-])c3)C2=O)c1 | 3.1 | 29.4* | -9.2 | 6.6 | 26.3* | 26.6
CC(C)(C)[C@H]1COC(=O)[C@@H](Cc2ccc(F)cc2)CC/C=C/C[C@@H](CC(=O)N[C@@H](CO)Cc2ccccc2)C(=O)N1 | / | 11.7 | / | 27.3* | -2.9 | -1.1
CCC(C)C(NC(=O)OCc1ccccc1)C(=O)OCN1C(=O)c2ccccc2C1=O (stereo not drawn) | -0.1 | 32.7* | -1.3 | -4.1 | 3.9 | 12.9
O=C(NCC(c1ccco1)N1CCc2ccccc2C1)c1c(F)cccc1F (stereo not drawn) | -1.6 | 6.5 | -5.8 | 3.1 | 4.1 | 2.8
Cc1nnc(-c2cccc(Br)c2)c2cn(-c3ccccc3)nc12 | 3.4 | 24.6* | -1.7 | 6.1 | 7.1 | -6.0
CC(=O)Nc1ccc(S(=O)(=O)N2CCC(C(=O)NCCc3ccc(Cl)cc3)CC2)cc1 | / | / | / | 27.4* | 0.5 | -0.5
Cc1cccc(C(=O)NNC(=O)/C=C/C(=O)O)c1 | 1.5 | 0.4 | 2.2 | 1.9 | -2.0 | -6.3
CN(Cc1nc(-c2cnccn2)no1)CC1(c2ccccc2)CC1(C)C (stereo not drawn) | 0.7 | 5.3 | 3.3 | 25.7* | 8.9 | -3.7
CC(=O)c1sc(N/N=C/c2cccc(O)c2)nc1C | 1.8 | 7.0 | -0.5 | 1.9 | 6.0 | 3.8
COc1cc(C2c3c(-c4cc(Cl)c(C)cc4O)n[nH]c3C(=O)N2Cc2cccnc2)ccc1O (stereo not drawn) | 3.8 | 11.5 | 9.8 | 2.6 | 6.2 | -7.8
O=C(c1ccc2c(=O)n(Cc3ccc4c(c3)OCO4)c(=S)[nH]c2c1)N1CCCCC1 | -0.8 | 0.0 | -1.3 | -0.9 | 0.0 | -1.5
CCSc1nnc(NC(=O)C2Cc3ccccc3CN2S(=O)(=O)CC)s1 (stereo not drawn) | 1.0 | 8.2 | 5.0 | 1.9 | 2.7 | 1.7
O=c1[nH]c2cc(Cl)ccc2n1-c1ccccc1 | 2.0 | 28.5* | 1.4 | 1.4 | 4.5 | 7.2
SMILES | PP5 inh | pPAFAH FP inh | PP1 inh | PAFAH1B2 inh | PAFAH1B3 FP inh | PAFAH2 FP inh
Cc1ccc(NS(=O)(=O)c2ccc(C(=O)NCc3cccnc3)cc2)cc1 | -3.1 | 27.2* | -0.3 | -2.7 | -2.2 | 2.3
O=C(O)c1ccc(NS(=O)(=O)c2ccc(Cl)c(Cl)c2)cc1O | -0.3 | 4.6 | -3.3 | 32.6* | 2.1 | 2.0
O=C(Cc1ccsc1)Nc1ccc(S(=O)(=O)C(F)F)cc1 | -0.1 | 4.1 | -2.0 | 4.3 | 3.7 | -0.5
Cc1nnc(-c2cccc(Br)c2)c2cn(-c3cccc(Br)c3)nc12 | 1.3 | 32.2* | 13.8 | -3.2 | -6.2 | 1.6
O=S(=O)(Nc1nc2ccccc2nc1-[n+]1cccc(N=C([O-])c2ccc(Cl)cc2)c1)c1ccccc1 | 2.5 | 11.8 | 1.6 | / | / | /
Cc1ccc(S(=O)(=O)N2CCC(C(=O)NC3CC(C)(C)NC(C)(C)C3)CC2)cc1C | -3.1 | -0.1 | -6.0 | 6.2 | -0.7 | 6.0
Cc1cc(NC(=O)CSCC(=O)N(C)Cc2ccc(Cl)c(Cl)c2)no1 | 1.9 | -0.9 | -2.5 | 0.1 | 1.5 | -4.8
O=C(N/N=C/c1c[nH]c2ccccc12)c1ccc(O)c(O)c1 | 2.0 | 9.0 | -11.4 | 24.8* | 15.2 | 14.1
CN(c1cccc(NC(=O)CSc2ccc(Cl)cc2)c1)S(C)(=O)=O | 1.9 | 29.4* | 2.6 | 49.5* | -0.8 | 9.6
Cc1ccc(-c2nc3ccsc3c(=O)o2)cc1 | 0.8 | 2.1 | 1.2 | -1.3 | 10.8 | 65.8*
Cc1ccc(C(=O)N/C(=C\c2ccc([N+](=O)[O-])cc2)C(=O)NCCc2ccccc2)cc1 | -0.8 | -0.5 | 16.6* | 5.3 | 4.4 | 6.6
COCCOC(=O)C1=C(C)NC(=O)NC1c1c(OC)ncnc1OC (stereo not drawn) | 2.2 | 1.2 | 0.1 | 1.3 | 1.9 | -2.1
CC(=O)N1CCn2c3c(c4cc(C)ccc42)CCCC31 (stereo not drawn) | 0.8 | 7.9 | -3.0 | 9.0 | 8.0 | 1.4
Cc1ccc([N+](=O)[O-])cc1N=Nc1c(-c2ccc([N+](=O)[O-])cc2)[nH]n(C(N)=S)c1=O | / | / | / | 15.2 | 18.5 | 23.8
Nc1ccccc1Nc1ccccc1 | 2.1 | 8.3 | -5.2 | 0.3 | -1.1 | -1.6
O=c1c2ccccc2ncn1CCCSc1ccc(Cl)cc1 | -0.9 | 5.0 | 2.8 | 51.0* | 6.6 | 6.4
COc1ccc2cc(C(c3nnnn3C(C)(C)C)N3CCc4ccccc4C3)c(=O)[nH]c2c1 (stereo not drawn) | 0.8 | 33.6* | 3.3 | / | / | /
Cc1nnc(SCC2=C(C(=O)O)N3C(=O)C(NC(=O)C(C)n4nc(C(F)(F)F)cc4C)C3SC2)s1 (stereo not drawn) | -0.5 | 1.1 | 1.9 | 5.2 | 1.0 | 3.8
